From PubChem
Hits are enriched below; roughly 3% of the tested compounds scored in any of these assays.
Coupling enz = qHTS Assay for Inhibitors of Fructose-1,6-bisphosphate Aldolase from Giardia Lamblia: Coupling assay counterscreen; coupling enzyme system counterscreen, AmpLite Red fluorescence; activity change, negative = inhibition, % at 58.2 µM, hits read low; 290,000 compounds, 0.67% hits; in the data active = activity change below about -30%
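Compounds tested against the coupling enzymes alone at 57.5 uM final; readout was AmpLite Red fluorescence (525/598 nm) after 20 min at RT.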
Tau FP inhib = qHTS for Inhibitors of Tau Fibril Formation, Fluorescence Polarization; Microtubule-associated protein tau (Homo sapiens), P10636; K18 P301L tau heparin fibrillization, Alexa594 FP, 6 h; Potency, µM (top dose mostly 57.7 µM), for inactives: top-dose activity, negative = inhibition, usual class: inhibitors; 280,000 compounds, 0.39% hits; AID 1468, 2008; note: potency is the fitted concentration of half-maximal effect; nearly all actives have a fitted effect of over 55% in size
Target sequence (P10636 561-689 P618L limits assumed): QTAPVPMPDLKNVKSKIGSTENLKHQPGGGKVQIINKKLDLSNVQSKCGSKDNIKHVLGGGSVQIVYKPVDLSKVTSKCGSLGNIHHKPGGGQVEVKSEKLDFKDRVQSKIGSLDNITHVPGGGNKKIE
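FP of Alexa 594-tau after heparin (20 uM) induction. Substrate: human K18 P301L, 15 uM unlabeled, 0.24 uM labeled. Buffer 100 mM sodium acetate pH 7. 6 hr, 37 C.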
Tau fluor counter = Counterscreen qHTS for Inhibitors of Tau Fibril Formation, Fluorescence Polarization. tau K18 P301L Alexa594 fluorescence, heparin fibrillization. Potency, µM (highest dose often 57.7 µM), inactives show top-dose activity change, negative = decrease. 280,000 compounds, 0.93% hits. AID 1463, 2008; note: potency is the fitted concentration of half-maximal effect; nearly all actives have a fitted effect of over 55% in size
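Human tau K18 P301L (15 uM unlabeled, 0.24 uM Alexa 594-labeled) in 100 mM sodium acetate pH 7 with 20 uM heparin, 6 hr at 37 C. ThT 30 uM added, 1 hr ambient; Alexa 594 FP and total fluorescence read at 555/632 nm.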
Tau ThT inhib = qHTS for Inhibitors of Tau Fibril Formation, Thioflavin T Binding; Microtubule-associated protein tau (Homo sapiens), P10636; recombinant tau K18 P301L (four-repeat tau fragment), heparin-induced fibrillization, ThT fluorescence; Potency, µM (titrated, usually from 57.4 µM), without a hit: at the highest dose activity, negative = inhibition, most hits filed as inhibitors; 270,000 compounds, 2.1% hits; AID 1460, 2008; note: potency is the fitted concentration of half-maximal effect; nearly all actives have a fitted effect of over 55% in size
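Recombinant human tau K18 fragment […] carrying P301L, 15 uM unlabeled plus 0.24 uM Alexa 594-labeled, was fibrillized with 20 uM heparin in 100 mM sodium acetate pH 7 for 6 hr at 37 C; 30 uM ThT fluorescence read after 1 hr.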
KDM4E inh = qHTS Assay for Inhibitors of Human Jumonji Domain Containing 2E (JMJD2E); Lysine-specific demethylase 4E (Homo sapiens), B2RXH2; JMJD2E catalytic domain, FDH-coupled NADH fluorescence (FDH is formaldehyde dehydrogenase); Potency, µM (top dose mostly 57.1 µM), for inactives: at the top dose activity change, negative = inhibition, actives largely listed as inhibitors; 230,000 compounds, 1.6% hits; active = well fitted inhibition curve with a large enough effect, not every such curve was filed as active; inconclusive = small, poorly fitted or top-dose-only effect, or another doubt; inactive = no such curve, though single readings can be large or run the other way;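 note: potency is the fitted concentration of half-maximal effect; 0% = wells with enzyme and -100% = buffer wells without enzyme; nearly all actives have a fitted effect of over 50% in size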
Target sequence (B2RXH2 1-337 limits assumed): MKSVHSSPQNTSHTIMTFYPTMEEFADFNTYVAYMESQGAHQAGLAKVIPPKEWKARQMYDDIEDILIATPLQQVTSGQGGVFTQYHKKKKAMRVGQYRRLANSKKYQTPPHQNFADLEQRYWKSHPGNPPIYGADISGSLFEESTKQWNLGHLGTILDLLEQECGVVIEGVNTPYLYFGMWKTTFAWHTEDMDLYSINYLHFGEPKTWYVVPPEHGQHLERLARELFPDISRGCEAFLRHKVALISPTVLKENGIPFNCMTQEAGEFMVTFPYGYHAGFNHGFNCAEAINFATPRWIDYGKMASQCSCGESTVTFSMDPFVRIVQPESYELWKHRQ
An asterisk follows results filed as active; [ ] = another dose, or the depositor's remark. Unless noted, calls come from the whole dose curve; as a rule, active = well fitted curve in the direction sought with a large enough effect; inconclusive = small, poorly fitted or top-dose-only effect, or another doubt; inactive = no such curve, though single readings can be large; an effect the other way counts as inactive or inconclusive. Unless noted, % is set by controls: 0 for no effect and ±100 for the full control effect.

Results for COc1ccccc1NC(=O)c1c(NCc2sccc2C)sc2c1CCCCC2 ?
Tau FP inhib: 0%; Tau fluor counter: -19%; Tau ThT inhib: inconclusive

Results for Cc1cc(C)c(S(=O)(=O)Nc2ccc[nH]c2=O)c(C)c1 ?
Coupling enz: -72*; Tau FP inhib: 2%; Tau fluor counter: 5%; Tau ThT inhib: 6%; KDM4E inh: 1%

Results for O=C(CSc1nccn1-c1ncc(C(F)(F)F)cc1Cl)c1ccc(Cl)cc1 ?
Coupling enz: 5; Tau FP inhib: inconclusive; Tau fluor counter: -15%; Tau ThT inhib: 18µM*; KDM4E inh: 6%

Results for O=C1Cc2ccccc2Sc2c(OCCN3CCCCC3)cccc21 ?
Coupling enz: -50*; Tau FP inhib: -3%; Tau fluor counter: -1%; Tau ThT inhib: -5%; KDM4E inh: 3%

Results for CCc1cnc2c(c1SCC(=O)c1ccc(OC)cc1)c(=O)n(C)c(=O)n2C ?
Tau FP inhib: 2%; Tau fluor counter: -10%; Tau ThT inhib: inconclusive

How did O=[N+]([O-])c1ccc(N/N=C/c2ccc(O)c(O)c2O)c(S(=O)(=O)N2CCOCC2)c1 do in these assays?
Coupling enz: -59*; Tau FP inhib: 10µM*; Tau fluor counter: inconclusive; Tau ThT inhib: 4µM*; KDM4E inh: 7.9µM*

Results for O=C(O)c1ccc(N/N=C/C=C/c2ccccc2[N+](=O)[O-])cc1 ?
Coupling enz: -1; Tau FP inhib: 12%; Tau fluor counter: -26%; Tau ThT inhib: 13µM*; KDM4E inh: 3%

How did CC1=NN(C(N)=S)C(=O)C1N=Nc1ccc(C)cc1C (configuration not stated) do in these assays?
Coupling enz: 2; Tau FP inhib: 1%; Tau fluor counter: inconclusive; Tau ThT inhib: 3.2µM*; KDM4E inh: 3%

How did O=C(O)c1cc(O)c2c(c1)C(=O)c1cc(O)cc(O)c1C2=O do in these assays?
Coupling enz: -4; Tau FP inhib: -6%; Tau fluor counter: inconclusive; Tau ThT inhib: 7.1µM*; KDM4E inh: -19%

Results for Cc1cc(NC(=O)c2sc(Nc3cccc(C(F)(F)F)c3)nc2N)no1 ?
Coupling enz: 0; Tau FP inhib: inconclusive; Tau fluor counter: 18µM*[quencher]; Tau ThT inhib: 11µM*; KDM4E inh: -2%

What do the screens show for `NS(=O)(=O)c1ccc(NC2=CC(=O)C(=O)c3ccccc32)cc1`?
Coupling enz: -71*

How did CCOC(=O)c1cc2c(=O)n3ccccc3nc2n(Cc2ccco2)c1=NC(=O)c1cccc(F)c1 do in these assays?
Tau FP inhib: -6%; Tau fluor counter: -15%; Tau ThT inhib: -9%

Results for CC(C)(C)N1C(=O)[C@H]2[C@@H]3[C@H](O)[C@H](O)CC(=O)[C@H]3CC[C@H]2C1=O ?
Coupling enz: -3; Tau FP inhib: -7%[11.6 µM]; Tau fluor counter: -3%[11.6 µM]; Tau ThT inhib: -7%[11.5 µM]

Results for COc1ccc(C2/C=C\CN(C(=O)C3CCCCC3)C(C)C(=O)N2Cc2ccc(F)cc2)cc1 (configuration not stated) ?
Coupling enz: -2

How did O=C(CSc1nc(Nc2ccccc2)c2ccccc2n1)c1ccc(Cl)cc1 do in these assays?
Tau FP inhib: 3%; Tau fluor counter: 3%; Tau ThT inhib: 7%

Results for O=C(/C=C/c1cccs1)Nc1nc(-c2ccccc2)cs1 ?
Coupling enz: -4; Tau FP inhib: inconclusive; Tau fluor counter: inconclusive; Tau ThT inhib: -6%; KDM4E inh: -25%

What do the screens show for `COc1ccc(NC2=C(NCCO)C(=O)c3ccccc3C2=O)cc1`?
Coupling enz: -43*; Tau FP inhib: inconclusive; Tau fluor counter: inconclusive; Tau ThT inhib: 13µM*; KDM4E inh: inconclusive

What do the screens show for `CCOC(=O)c1ccc(NC(=O)CC2C(=O)N(c3ccc(F)cc3)C(=O)N2Cc2cccnc2)cc1` (configuration not stated)?
Tau FP inhib: 1%; Tau fluor counter: -16%; Tau ThT inhib: -1%

Results for COc1ccc(O)c(/C=c2/sc3nc4cc(C)c(C)cc4n3c2=O)c1 ?
Coupling enz: 1; Tau FP inhib: inconclusive; Tau fluor counter: inconclusive; Tau ThT inhib: 22µM*; KDM4E inh: -19%

Results for C[C@H]1Cc2c(-c3ccccc3)nc3c(c2CO1)CN(C(=O)C1CCCCC1)CC3 ?
Coupling enz: 1; Tau FP inhib: -4%[11.6 µM]; Tau fluor counter: -1%[11.6 µM]; Tau ThT inhib: 7%[11.5 µM]; KDM4E inh: 3%[11.4 µM]

How did CCCCOC(=O)C1=C(C)NC2(O)c3ccccc3C(=O)C12O (configuration not stated) do in these assays?
Coupling enz: -1; Tau FP inhib: inconclusive; Tau fluor counter: -11%; Tau ThT inhib: 10µM*; KDM4E inh: -20%

Results for Cc1ccc(-c2cc(C(=O)Oc3ccc(C#N)cc3)no2)cc1 ?
Tau FP inhib: 13%; Tau fluor counter: -2%; Tau ThT inhib: -14%

What do the screens show for `CCOc1ccc(-c2oc3cc(Cl)ccc3c(=O)c2O)cc1OC`?
Tau FP inhib: 1%; Tau fluor counter: -25%; Tau ThT inhib: inconclusive

What do the screens show for `Cc1ccc(-n2ncc(C(=O)NCc3ccc4c(c3)OCO4)c2C2CCN(C(=O)OC(C)(C)C)CC2)c(C)c1`?
Tau FP inhib: 2%; Tau fluor counter: -6%; Tau ThT inhib: 0%

How did COc1ccc2c(c1)-c1nc(NC(=O)c3cc(OC)c(OC)c(OC)c3)sc1CC2 do in these assays?
Tau FP inhib: 4%; Tau fluor counter: inconclusive; Tau ThT inhib: -12%

Results for CC(=O)Nc1ccc(NC(=O)c2ccco2)cc1 ?
Coupling enz: -15; Tau FP inhib: -12%; Tau fluor counter: -14%; Tau ThT inhib: -17%; KDM4E inh: -4%

Results for COc1cccc(/C=N/NC(=O)C(=O)NCc2cccnc2)c1OC ?
Coupling enz: 1; Tau FP inhib: -6%; Tau fluor counter: -11%; Tau ThT inhib: -9%; KDM4E inh: 8%

How did Oc1ccccc1C1Nc2cccc3cccc(c23)N1 do in these assays?
Coupling enz: -34*; Tau FP inhib: 6%; Tau fluor counter: 11%; Tau ThT inhib: 7%; KDM4E inh: 3%

What do the screens show for `CC(=O)Nc1ccc2nc3c(=O)n(C)c(=O)n(C)c3nc2c1`?
Coupling enz: -16; Tau FP inhib: inconclusive; Tau fluor counter: -27%; Tau ThT inhib: 18µM*; KDM4E inh: inconclusive
